Values joined by “and” are separate entries in the source; they are usually repeats but may differ in a detail not shown here. Equal entries are not always repeated. Inconclusive results are not listed. Entries that show only a call come without a potency. Some structures have more than one record in an assay (separate samples or runs), and their calls can disagree. Active and inactive are the calls of the source. Unless noted, calls come from the whole dose curve; as a rule, active = well fitted curve in the direction sought with a large enough effect in the repeat runs; inconclusive = weak or mixed curves; inactive = no such curve, though single readings can be large; an effect the other way counts as inactive or inconclusive.
What was measured:
[1] = qHTS assay to identify aromatase inhibitors - cell viability counter screen (AID 743084); conditions: MCF-7 aro ERE viability, CellTiter-Fluor, 24 h; series mostly up to 70.3 µM;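 note: cells stimulated with testosterone during compound exposure; nearly all actives have a fitted effect of over 55% in size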; note: potency is the fitted concentration of half-maximal effect
[2] = target: Aryl hydrocarbon receptor (Homo sapiens) (UniProt P35869); experiment: qHTS assay to identify small molecule that activate the aryl hydrocarbon receptor (AhR) signaling pathway (AID 743085); conditions: HepG2 AhR-luc (HG2L7.5c1), luciferase, 24 h; series mostly up to 70.3 µM; note: nearly all actives have a fitted effect of over 15% in size; note: potency is the fitted concentration of half-maximal effect;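 for activation: HG2L7.5c1 human HepG2 liver cells with stably integrated DRE-driven firefly reporter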
Chain of Aryl hydrocarbon receptor (Homo sapiens) (P35869 whole entry, looked up): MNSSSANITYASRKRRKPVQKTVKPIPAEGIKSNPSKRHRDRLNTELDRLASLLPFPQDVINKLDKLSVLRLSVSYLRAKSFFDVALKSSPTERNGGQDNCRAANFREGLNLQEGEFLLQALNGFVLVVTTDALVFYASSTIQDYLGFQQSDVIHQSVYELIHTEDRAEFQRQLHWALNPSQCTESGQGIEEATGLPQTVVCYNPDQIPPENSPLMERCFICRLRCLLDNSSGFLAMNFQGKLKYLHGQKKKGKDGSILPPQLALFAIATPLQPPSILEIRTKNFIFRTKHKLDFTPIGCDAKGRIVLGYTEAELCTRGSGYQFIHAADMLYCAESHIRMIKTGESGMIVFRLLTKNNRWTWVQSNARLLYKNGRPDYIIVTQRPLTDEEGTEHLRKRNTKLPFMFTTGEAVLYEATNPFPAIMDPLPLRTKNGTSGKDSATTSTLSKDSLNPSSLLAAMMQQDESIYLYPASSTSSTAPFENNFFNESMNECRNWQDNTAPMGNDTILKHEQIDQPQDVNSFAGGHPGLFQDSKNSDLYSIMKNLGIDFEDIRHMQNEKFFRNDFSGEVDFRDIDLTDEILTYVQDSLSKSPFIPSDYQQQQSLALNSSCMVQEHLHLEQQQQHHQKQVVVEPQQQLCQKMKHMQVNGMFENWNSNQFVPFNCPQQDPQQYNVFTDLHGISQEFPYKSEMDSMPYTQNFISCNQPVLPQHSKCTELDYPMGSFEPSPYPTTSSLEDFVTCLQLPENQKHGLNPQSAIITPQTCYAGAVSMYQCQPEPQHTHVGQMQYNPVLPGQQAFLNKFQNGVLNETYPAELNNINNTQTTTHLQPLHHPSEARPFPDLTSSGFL
Summary of the method: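 24 h compound exposure, 37C, HepG2-derived HG2L7.5c1 cells with DRE-responsive luciferase. Readouts: fluorescence viability, then luminescence at room temperature after 30 min.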

[3] = qHTS assay to identify small molecule that activate the aryl hydrocarbon receptor (AhR) signaling pathway - cell viability counter screen (AID 743086); conditions: HepG2-AhR-luc viability, CellTiter-Fluor, 24 h; series mostly up to 70.3 µM; note: nearly all actives have a fitted effect of over 45% in size; note: potency is the fitted concentration of half-maximal effect
Summary of the method: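 HepG2-AhR-luc (HG2L7.5c1) cells, 4000/well, were preincubated 5 h at 37C, exposed to compound in qHTS format for 24 hr at 37C, then given CellTiter-Fluor for 30 min; viability was read as fluorescence in the reporter wells.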

[4] = target: Peroxisome proliferator-activated receptor gamma (Homo sapiens) (UniProt P37231); experiment: qHTS assay to identify small molecule agonists of the peroxisome proliferator-activated receptor gamma (PPARg) signaling pathway (AID 743094; active = well fitted activation curve with a large enough effect in the signal ratio in the repeat runs, not every such curve was filed as active; the % refers to the signal ratio; note: potency is the fitted concentration of half-maximal effect); conditions: HEK293H PPARg-UAS-bla, beta-lactamase FRET ratio, 17 h; series mostly up to 57 µM
Chain of Peroxisome proliferator-activated receptor gamma (Homo sapiens) (P37231 whole entry, looked up): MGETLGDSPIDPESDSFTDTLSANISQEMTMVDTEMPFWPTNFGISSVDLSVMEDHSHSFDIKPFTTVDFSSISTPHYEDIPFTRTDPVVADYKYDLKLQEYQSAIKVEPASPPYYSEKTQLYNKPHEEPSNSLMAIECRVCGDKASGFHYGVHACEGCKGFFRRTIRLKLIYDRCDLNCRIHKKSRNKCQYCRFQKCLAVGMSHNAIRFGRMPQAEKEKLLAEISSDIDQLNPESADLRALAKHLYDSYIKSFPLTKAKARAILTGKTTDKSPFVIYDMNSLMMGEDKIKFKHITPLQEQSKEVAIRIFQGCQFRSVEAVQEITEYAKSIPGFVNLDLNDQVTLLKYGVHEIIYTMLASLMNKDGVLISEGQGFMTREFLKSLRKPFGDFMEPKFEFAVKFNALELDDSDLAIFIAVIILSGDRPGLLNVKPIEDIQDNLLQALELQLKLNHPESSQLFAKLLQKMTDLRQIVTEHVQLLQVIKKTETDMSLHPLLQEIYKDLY
Summary of the method: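 Agonism was assessed in a beta-lactamase reporter system, HEK293H cells with a stably integrated UAS-bla construct under PPARg control; the 17 h treatment at 37C preceded a 1 h room-temperature FRET substrate read.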

[5] = target: Peroxisome proliferator-activated receptor gamma (Homo sapiens) (UniProt P37231); experiment: qHTS assay to identify small molecule antagonists of the peroxisome proliferator-activated receptor gamma (PPARg) signaling pathway (AID 743191; calls by dose curve; note: nearly all actives have a fitted effect of over 30% in size; note: potency is the fitted concentration of half-maximal effect); conditions: HEK293H PPARg-UAS-bla, beta-lactamase ratio, antagonist, 17 h; series mostly up to 62.6 µM
Summary of the method: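 GeneBLAzer PPARg UAS-bla HEK293H cells carrying a UAS-driven beta-lactamase reporter were plated at 3000 cells/well, preincubated 5 h at 37C, then given compound for 17 h at 37C; LiveBLAzer B/G FRET substrate was read after 1 h at room temperature.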

[6] = qHTS assay to identify small molecule antagonists of the peroxisome proliferator-activated receptor gamma (PPARg) signaling pathway - cell viability counter screen (AID 743194); conditions: PPARg-bla HEK293H viability, CellTiter-Glo luminescence, 17 h; Potency: co-treated with 50 nM rosiglitazone unless noted; series mostly up to 62.6 µM; note: nearly all actives have a fitted effect of over 55% in size
Summary of the method: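 PPARg-UAS-bla HEK293H cells were plated, rested 5 h at 37 C, then treated with compounds plus rosiglitazone (50 nM final) for 17 h at 37 C; viability was then read by CellTiter-Glo luminescence after 30 min at room temperature.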

[7] = qHTS assay for small molecule agonists of the antioxidant response element (ARE) signaling pathway (AID 743202; active = well fitted activation curve with a large enough effect in the signal ratio in the repeat runs, not every such curve was filed as active; the % refers to the signal ratio; note: potency is the fitted concentration of half-maximal effect); conditions: HepG2 ARE-bla reporter, beta-lactamase FRET, 16 h; series mostly up to 73.3 µM
Summary of the method: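 Following a 16 h, 37 C exposure of reporter HepG2 cells (ARE-driven beta-lactamase, 2,000 cells/well) to compounds, FRET substrate was applied for 2 h at room temperature and fluorescence intensity recorded.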

[8] = qHTS assay for small molecule agonists of the antioxidant response element (ARE) signaling pathway - cell viability counter screen (AID 743203; calls by dose curve; note: nearly all actives have a fitted effect of over 55% in size; note: potency is the fitted concentration of half-maximal effect); conditions: ARE-bla HepG2 viability, CellTiter-Glo luminescence, 16 h; series mostly up to 73.3 µM
Summary of the method: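 ATP content via CellTiter-Glo luminescence served as the viability measure. Cells: ARE-bla HepG2, 2,000 per well. Exposure: 16 hrs, 37C/5% CO2.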

[9] = qHTS assay for small molecule activators of the heat shock response signaling pathway - cell viability counter screen (AID 743209); conditions: HSE-bla HeLa viability, CellTiter-Glo luminescence, 5 h; series mostly up to 62.6 µM; note: nearly all actives have a fitted effect of over 50% in size; note: potency is the fitted concentration of half-maximal effect
Summary of the method: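 Compounds dissolved in DMSO were added to overnight-plated HSE-bla HeLa cells and left 5 h at 37 C. Cell viability was quantified by luminescence using CellTiter-Glo.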

[10] = qHTS assay for small molecule activators of the heat shock response signaling pathway (AID 743210; active = well fitted activation curve with a large enough effect in the signal ratio in the repeat runs, with a control signal flat, not every such curve was filed as active; the % refers to the signal ratio; note: potency is the fitted concentration of half-maximal effect); conditions: HeLa HSE-bla reporter, beta-lactamase ratio, 5 h; series mostly up to 62.6 µM
Summary of the method: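 Heat shock element–beta-lactamase HeLa reporter cells; qHTS with compounds for 5 h at 37 C; detection by FRET substrate fluorescence after 2.5 h at RT.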

Compound	Potency [1]	Potency [2]	Potency [3]	Potency [4]	Potency [5]	Potency [6]	Potency [7]	Potency [8]	Potency [9]	Potency [10]
CCCCC(CC)COC(=O)c1ccc(C(=O)OCC(CC)CCCC)c(C(=O)OCC(CC)CCCC)c1 (stereo unspecified)	inactive	inactive	inactive	inactive	inactive	inactive	inactive	inactive	inactive	inactive
NCc1cccnc1	inactive	inactive	inactive	inactive	inactive		inactive	inactive	inactive	inactive
CCN(CC)N=O	inactive	inactive	inactive	inactive	inactive	inactive	inactive	inactive	inactive	inactive
Nc1c(Cl)cc([N+](=O)[O-])cc1Cl	inactive	inactive	inactive	inactive	inactive	inactive	inactive	inactive	inactive	inactive
Oc1cc(Cl)c(Cl)cc1Cl	inactive	inactive	inactive	inactive	inactive	inactive		inactive	inactive	inactive
CC(C)C(=O)OCC(C)(C)C(OC(=O)C(C)C)C(C)C (stereo unspecified)	inactive	inactive	inactive	inactive	inactive		inactive	inactive	24.8 µM (active) and inactive	inactive
C=CCN(CC=C)C(=O)C(Cl)Cl	inactive	inactive	inactive	inactive	inactive	inactive	inactive	inactive	inactive	inactive
c1ccc(P(c2ccccc2)c2ccccc2)cc1	inactive	inactive	inactive	inactive	inactive	inactive		inactive	inactive	inactive and 3.34 µM (active)
CCCCCCCCCCCOC(=O)c1ccccc1C(=O)OCCCCCCCCCCC	inactive	inactive	inactive	inactive		inactive	inactive	inactive	inactive	
COP(=O)(OC)OC	inactive	inactive	inactive	inactive	inactive	inactive	inactive	inactive	inactive	inactive
Oc1cc(Cl)ccc1Cl	inactive	inactive	inactive	inactive	inactive		inactive	inactive	inactive	inactive
Oc1ccc(-c2ccccc2)cc1	inactive	inactive	inactive	inactive	30.5 µM (active)	inactive	53.8 µM (active) and 21.7 µM (active)	inactive	inactive	
CCCCCCCCOC(=O)c1ccccc1C(=O)OCCCCCCCC	inactive	inactive	inactive	inactive and 54.8 µM (active)	inactive	inactive	inactive	inactive	inactive	inactive
Cc1cc(Cl)ccc1OCCCC(=O)O	inactive	inactive	inactive	inactive	inactive	inactive	inactive	inactive	inactive	inactive
OCC(O)CO	inactive	inactive	inactive	inactive	inactive		inactive	inactive	inactive	inactive
NC(=S)Nc1ccccc1	inactive	inactive	inactive	inactive	inactive	inactive	inactive	inactive	inactive	inactive
CCCCCCOC(=O)c1ccccc1C(=O)OCCCCCC	inactive	inactive	inactive	inactive	inactive		inactive	inactive	inactive	inactive
CCN(CC)C(=O)SCc1ccc(Cl)cc1	inactive	inactive	inactive	inactive	inactive	inactive	inactive	inactive	inactive	inactive
O=C(O)CC[N+](=O)[O-]	inactive	inactive	inactive	inactive	inactive	inactive	inactive	inactive	inactive	inactive
C[C@]12CCC(=O)C(O)=C1CC[C@@H]1[C@@H]2CC[C@]2(C)C(=O)CC[C@@H]12	inactive	inactive	inactive	inactive	inactive	inactive		inactive	inactive	inactive
CCC(C)c1cc([N+](=O)[O-])cc([N+](=O)[O-])c1O (stereo unspecified)	inactive and 27.3 µM (active)	inactive	inactive and 13.7 µM (active)	inactive	inactive	inactive	inactive and 611 nM (active)	inactive and 969 nM (active)	inactive	inactive
CCCCNC(=O)n1c(NC(=O)OC)nc2ccccc21	inactive	34.2 µM (active) and inactive	inactive	inactive	inactive		inactive	inactive	inactive	inactive
CCCCN(CCCC)N=O	inactive	inactive	inactive	inactive	inactive	inactive	inactive	inactive	inactive	inactive

Compound	Potency [1]	Potency [2]	Potency [3]	Potency [4]	Potency [5]	Potency [6]	Potency [7]	Potency [8]	Potency [9]	Potency [10]
Cc1ccccc1[N+](=O)[O-]	inactive	inactive	inactive	inactive	inactive	inactive	inactive	inactive	inactive	
c1ccc(N=Nc2ccccc2)cc1	inactive	inactive	inactive	inactive	inactive		inactive	inactive	inactive	inactive
CCCCN(CC)c1c([N+](=O)[O-])cc(C(F)(F)F)cc1[N+](=O)[O-]	inactive	inactive	inactive	inactive	inactive	inactive	inactive	inactive	inactive	inactive
Clc1nc(Cl)nc(Cl)n1	inactive	inactive	inactive	inactive	inactive	inactive	inactive	inactive	inactive	inactive
Cc1cccc(N)c1N	inactive	11.8 µM (active) and 43.3 µM (active)	inactive	inactive	inactive		9.36 µM (active) and 17.2 µM (active)	inactive	inactive	inactive
Nn1cnnc1	inactive	inactive	inactive	inactive	inactive		inactive	inactive	inactive	inactive
CC(C)(C)c1ccccc1O	inactive	inactive	inactive	inactive	inactive	inactive		inactive	inactive	inactive
O=P(O)(O)CCCl	inactive	inactive	inactive	inactive	inactive		inactive	inactive	inactive	inactive
NNC(N)=S	28.4 µM (active) and inactive	inactive and 19.3 µM (active)	inactive	inactive	inactive		inactive	inactive	40.4 µM (active) and inactive	
O=[N+]([O-])c1cccc2ccccc12	inactive	inactive	inactive	inactive	inactive		inactive	inactive	inactive	inactive
CCCCCc1cc(O)cc(O)c1	inactive	61.4 µM (active)	inactive	inactive	24.7 µM (active)	inactive	48.8 µM (active) and 48.6 µM (active)	inactive	inactive	inactive
CCOc1cc(Oc2ccc(C(F)(F)F)cc2Cl)ccc1[N+](=O)[O-]	inactive	inactive	inactive	inactive	inactive			inactive	inactive	inactive
ClC1C(Cl)C(Cl)C(Cl)C(Cl)C1Cl (stereo unspecified)	inactive	inactive	inactive	inactive	inactive		inactive	inactive	inactive	inactive
CC(C)(OOC(C)(C)c1ccccc1)c1ccccc1	inactive	inactive	inactive	inactive		inactive	inactive	inactive	48.3 µM (active) and inactive	inactive
Cc1ccc(OP(=O)(Oc2ccc(C)cc2)Oc2ccc(C)cc2)cc1	inactive	inactive	inactive	inactive		inactive	inactive	inactive	inactive	inactive
CCC(=O)O[C@H]1CC[C@H]2[C@@H]3CCC4=CC(=O)CC[C@]4(C)[C@H]3CC[C@]12C	inactive	inactive	inactive	inactive				68.6 µM (active) and inactive	54.9 µM (active) and inactive	inactive
C=CCc1ccc(OC)cc1	inactive	inactive	inactive	inactive		inactive	inactive	inactive	inactive	inactive
Nc1ccc(Cl)c(Cl)c1	inactive	55.7 µM (active) and 61.1 µM (active)	inactive	inactive			inactive	inactive	inactive	inactive
CCCCC(CC)COC(=O)Cl (stereo unspecified)	inactive	inactive		inactive	inactive		inactive	inactive	inactive	inactive
CN(C)C(=O)Nc1ccc(Cl)cc1	inactive	inactive		inactive	inactive	inactive	inactive	inactive	inactive	inactive
COP(=S)(OC)Oc1ccc([N+](=O)[O-])cc1	inactive	inactive	inactive	inactive		inactive		inactive	inactive	inactive
O=[N+]([O-])c1c(Cl)c(Cl)c(Cl)c(Cl)c1Cl	inactive	inactive		inactive		inactive	24.2 µM (active)	19.3 µM (active)	inactive	inactive
